From PubChem BioAssay (Tox21)
Inconclusive results are not listed. Calls of active or inactive are those of the source. Unless noted, the call rests on the fitted dose curve; in most records, active means well fitted curve in the direction sought with a large enough effect in the repeat runs; inconclusive means weak or mixed curves; inactive means no such curve, though single readings can be large; an effect the other way counts as inactive or inconclusive.

Tests used:
[1] = A CellTox Green Cytotoxicity Assay to monitor cytotoxicity in HEK293 cells - 8 hour (AID 1224884); further: nearly all actives have a fitted effect of over 35% in size
Outline: (§1)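 Read-out: fluorescence of a cell-impermeant cyanine dye staining DNA of dead cells, proportional to cytotoxicity. HEK293, 600 cells/well with reagent, compound (23 nL DMSO) added after 5 h; reads at 0, 8, 16, 24, 32, 40 h.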

[2] = qHTS RealTime-Glo MT Cell Viability Assay in HepG2 cells - 16 hour (AID 1224885); further: nearly all actives have a fitted effect of over 50% in size
Outline: (§2)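 Viability was tracked continuously by NanoLuc luminescence from prosubstrate reduced by living HepG2 cells, at successive time points over 40 h of compound exposure. Cells with reagent were preincubated 5 h at 37 °C before compound addition.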

[3] = qHTS RealTime-Glo MT Cell Viability Assay in HEK293 cells - 24 hour (AID 1224886); further: top concentration of the series differs between compounds; nearly all actives have a fitted effect of over 50% in size
Outline: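 Viability tracked continuously by luminescence as live cells reduce a prosubstrate for NanoLuc; HEK293 cells preincubated 5 h, compound-treated at 37 C, and read at 0, 8, 16, 24, 32 and 40 h.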

[4] = qHTS RealTime-Glo MT Cell Viability Assay in HEK293 cells - 8 hour (AID 1224887); further: top concentration of the series differs between compounds; nearly all actives have a fitted effect of over 50% in size
Outline: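 Luminescence readout at each listed time point; HEK293, 600 cells/well, RealTime-Glo MT reagent added with cells; compounds pinned (23 nL in DMSO) after 5 h at 37 C; continuous culture at 37 C.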

[5] = A CellTox Green Cytotoxicity Assay to monitor cytotoxicity in HEK293 cells - 16 hour (AID 1224888); further: nearly all actives have a fitted effect of over 35% in size
Outline: as §1

[6] = qHTS RealTime-Glo MT Cell Viability Assay in HepG2 cells - 0 hour (AID 1224889); further: nearly all actives have a fitted effect of over 50% in size
Outline: as §2

[7] = A CellTox Green Cytotoxicity Assay to monitor cytotoxicity in HepG2 cells - 8 hour (AID 1224890); further: nearly all actives have a fitted effect of over 45% in size
Outline: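 HepG2, 600 cells/well premixed w/ CellTox Green; 5 h settle, 37 C/5% CO2; pintool cpd add (DMSO); 37 C, 40 h; fluorescence read at 0, 8, 16, 24, 32, 40 h.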

[8] = qHTS assay to identify small molecule antagonists of the estrogen receptor alpha (ER-alpha) signaling pathway using the BG1 cell line in the presence of 0.1 nM 17-beta-estradiol - cell viability counter screen (AID 1259241); further: nearly all actives have a fitted effect of over 40% in size
Outline: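 The cell line endogenously expresses full-length ER-alpha and carries four EREs driving luciferase. Cells are cultured 5 days hormone-free, treated 22 hr with compounds and 0.1 nM estradiol, then viability is read by fluorescence.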

[9] = qHTS assay to identify small molecule antagonists of the androgen receptor (AR) signaling pathway using the MDA cell line in the presence of 0.5 nM R1881 - cell viability counter screen (AID 1259242); further: nearly all actives have a fitted effect of over 45% in size
Outline: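 Live-cell protease fluorescence, CellTiter-Fluor, 30 min at 37C. Cells: MDA-kb2, 3,000/well, preincubated 5 hr. Compounds plus 0.5 nM R1881 final, 16 hr, 37C, 0% CO2.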

[10] = target: Androgen receptor (Homo sapiens) (UniProt P10275); experiment: qHTS assay to identify small molecule antagonists of the androgen receptor (AR) signaling pathway using the MDA cell line in the presence of 0.5 nM R1881 (AID 1259243); further: nearly all actives have a fitted effect of over 50% in size
Outline: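 MDA-kb2, MMTV-luc (AR/GR elements); 3,000 cells/well; cpd + 0.5 nM R1881 final; 16 hr 37C, 0% CO2; ONE-Glo 30 min RT; luminescence.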

[11] = qHTS assay to identify small molecule HDAC inhibitors (AID 1259364);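 further: wild-type HCT-116 cells with endogenous class I/II HDAC activity; top concentration of the series differs between compounds; nearly all actives have a fitted effect of over 45% in size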
Outline: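 HCT-116 (wild type), 1,500 cells/well, overnight; compound 2 hr 37C 5% CO2; HDAC-Glo I/II reagent 30 min RT; luminescence readout.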

[12] = qHTS assay to identify small molecule HDAC inhibitors - cell viability counter screen (AID 1259365)
Outline: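 Viability readout: CellTiter-Glo luminescence. Wild-type HCT-116 cells, 2hr compound treatment following overnight attachment at 37 C.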

[13] = qHTS assay to identify small molecule agonists of the sonic hedgehog signaling (Shh) pathway - cell viability counter screen (AID 1259366); further: nearly all actives have a fitted effect of over 50% in size
Outline: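 Viability measured fluorometrically (CellTiter-Fluor, 1hr, 37C) in 3T3 Gli1-Luc reporter cells after 23hr compound exposure within a 24hr incubation at 37C/5% CO2.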

[14] = qHTS assay to identify small molecule antagonists of the sonic hedgehog signaling (Shh) pathway - cell viability counter screen (AID 1259367); further: nearly all actives have a fitted effect of over 55% in size
Outline: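 Viability was read by CellTiter-Fluor fluorescence in the same wells, reagent added 23 hr into compound treatment and incubated 1 hr at 37C. The 3T3 Gli1-Luc reporter cells (2,000/well) received conditioned medium after compound and ran 24 hr.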

[15] = qHTS assay to identify small molecule agonists of the sonic hedgehog signaling (Shh) pathway (AID 1259368; calls by dose curve;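 further: NIH/3T3-derived 3T3Gli1-Luc cells carrying a stable Gli1-driven firefly luciferase reporter; series mostly up to about 92 µM; nearly all actives have a fitted effect of over 15% in size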)
Outline: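 Read-out: firefly luciferase luminescence from a Gli1 response element reporter stably integrated in NIH/3T3-derived 3T3Gli1-Luc cells, measured 30 min at room temperature after reagent addition. Compound exposure lasted 24 hr at 37 C, 5% CO2.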

[16] = qHTS assay to identify small molecule antagonists of the sonic hedgehog signaling (Shh) pathway (AID 1259369; calls by dose curve; further: nearly all actives have a fitted effect of over 45% in size)
Outline: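 Luminescence readout: firefly Luc under Gli1 response element in 3T3Gli1-Luc cells (NIH/3T3 clone). Antagonist mode, stimulation by conditioned medium; compound exposure 24hr at 37 C, 5% CO2.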

[17] = target: Estrogen receptor beta (Homo sapiens) (UniProt Q92731); experiment: qHTS assay to identify small molecule agonists of the estrogen receptor beta (ER-beta) signaling pathway (AID 1259377; active means well fitted activation curve with a large enough effect in the signal ratio in the repeat runs, not every such curve was filed as active; the % refers to the signal ratio)
Outline: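 A UAS-controlled beta-lactamase reporter in ER-beta-UAS-bla HEK293T cells reports receptor activation. Compounds act for 16 hr at 37C in 2% charcoal-stripped serum, and a FRET substrate is read by fluorescence after 2 hours.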

[18] = target: Estrogen receptor beta (Homo sapiens) (UniProt Q92731); experiment: qHTS assay to identify small molecule antagonists of the estrogen receptor beta (ER-beta) signaling pathway (AID 1259378; active means well fitted inhibition curve with a large enough effect in the signal ratio in the repeat runs, not every such curve was filed as active; the % refers to the signal ratio)
Outline: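 Antagonist mode: compounds added to beta-lactamase reporter HEK293T ER-beta-UAS cells stimulated with E2 (1nM final), 16 hr at 37C. LiveBLAzer B/G FRET substrate, 2 hours room temperature, fluorescence read-out.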

[19] = target: Estrogen receptor (Homo sapiens) (UniProt P03372); experiment: qHTS assay to identify small molecule antagonists of the estrogen receptor alpha (ER-alpha) signaling pathway using the BG1 cell line in the presence of 0.1 nM 17-beta-estradiol (AID 1259244); further: nearly all actives have a fitted effect of over 50% in size
Outline: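 Luminescence after ONE-Glo (30 min, room temperature) measured ERE-luciferase activity in VM7Luc4E2 cells treated 22 h with compound and 0.1 nM final 17beta-estradiol as stimulator.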
On the % scale 0 is the no-effect control and ±100 the full control effect.

Sequence of Estrogen receptor (Homo sapiens) (P03372 whole entry, looked up): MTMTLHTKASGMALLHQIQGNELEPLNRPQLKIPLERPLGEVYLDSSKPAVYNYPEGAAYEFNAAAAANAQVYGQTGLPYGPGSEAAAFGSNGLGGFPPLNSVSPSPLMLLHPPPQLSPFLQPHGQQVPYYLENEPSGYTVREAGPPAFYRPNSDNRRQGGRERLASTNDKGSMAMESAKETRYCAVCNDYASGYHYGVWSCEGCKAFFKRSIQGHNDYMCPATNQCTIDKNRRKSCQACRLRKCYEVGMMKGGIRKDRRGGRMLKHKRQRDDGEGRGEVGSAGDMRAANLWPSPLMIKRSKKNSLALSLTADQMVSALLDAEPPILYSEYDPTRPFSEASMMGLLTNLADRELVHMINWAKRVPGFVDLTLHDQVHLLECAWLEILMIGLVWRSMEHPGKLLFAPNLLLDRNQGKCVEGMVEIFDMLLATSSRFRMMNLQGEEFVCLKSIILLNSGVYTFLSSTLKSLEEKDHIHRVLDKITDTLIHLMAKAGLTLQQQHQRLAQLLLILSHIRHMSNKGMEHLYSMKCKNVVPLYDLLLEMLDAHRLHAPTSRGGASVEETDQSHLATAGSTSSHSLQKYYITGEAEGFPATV
Sequence of Androgen receptor (Homo sapiens) (P10275 whole entry, looked up): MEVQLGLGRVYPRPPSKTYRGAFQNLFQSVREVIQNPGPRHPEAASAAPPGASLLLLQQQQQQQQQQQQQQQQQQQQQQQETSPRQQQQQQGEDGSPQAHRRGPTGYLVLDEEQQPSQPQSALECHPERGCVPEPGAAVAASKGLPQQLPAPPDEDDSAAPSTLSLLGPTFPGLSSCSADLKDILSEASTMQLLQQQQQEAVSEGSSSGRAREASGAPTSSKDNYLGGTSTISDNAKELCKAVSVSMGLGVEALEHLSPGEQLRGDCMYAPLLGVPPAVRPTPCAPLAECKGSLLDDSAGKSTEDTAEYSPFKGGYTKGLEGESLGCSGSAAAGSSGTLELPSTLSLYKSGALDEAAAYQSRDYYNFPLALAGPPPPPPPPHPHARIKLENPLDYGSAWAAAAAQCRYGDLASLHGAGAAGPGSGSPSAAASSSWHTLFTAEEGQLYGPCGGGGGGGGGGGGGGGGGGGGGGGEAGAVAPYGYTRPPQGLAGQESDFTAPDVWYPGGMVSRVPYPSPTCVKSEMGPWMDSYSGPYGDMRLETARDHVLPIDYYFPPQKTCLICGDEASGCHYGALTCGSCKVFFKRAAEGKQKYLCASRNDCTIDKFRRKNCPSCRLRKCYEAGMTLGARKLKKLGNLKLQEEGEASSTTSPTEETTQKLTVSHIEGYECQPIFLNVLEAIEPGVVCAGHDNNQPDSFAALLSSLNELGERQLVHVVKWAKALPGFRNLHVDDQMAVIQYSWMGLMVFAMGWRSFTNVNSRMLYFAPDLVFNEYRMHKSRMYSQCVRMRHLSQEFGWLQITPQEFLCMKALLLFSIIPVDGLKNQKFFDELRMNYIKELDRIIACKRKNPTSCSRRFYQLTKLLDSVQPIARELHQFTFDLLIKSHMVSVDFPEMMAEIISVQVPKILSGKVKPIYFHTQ
Sequence of Estrogen receptor beta (Homo sapiens) (Q92731 whole entry, looked up): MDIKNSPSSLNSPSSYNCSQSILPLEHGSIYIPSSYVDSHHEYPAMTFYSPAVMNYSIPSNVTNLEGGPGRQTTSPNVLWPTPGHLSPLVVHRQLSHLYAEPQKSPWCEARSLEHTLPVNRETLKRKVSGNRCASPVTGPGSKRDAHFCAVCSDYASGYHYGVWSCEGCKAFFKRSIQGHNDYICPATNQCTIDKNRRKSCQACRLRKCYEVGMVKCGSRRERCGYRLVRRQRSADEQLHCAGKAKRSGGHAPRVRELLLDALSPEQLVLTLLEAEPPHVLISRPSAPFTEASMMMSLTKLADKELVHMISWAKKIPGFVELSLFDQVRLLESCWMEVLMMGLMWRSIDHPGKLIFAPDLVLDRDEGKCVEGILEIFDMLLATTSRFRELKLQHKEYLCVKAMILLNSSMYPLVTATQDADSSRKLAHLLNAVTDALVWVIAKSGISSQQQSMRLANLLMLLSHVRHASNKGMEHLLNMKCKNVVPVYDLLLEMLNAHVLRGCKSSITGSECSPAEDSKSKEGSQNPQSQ

CC(CC(C)(C)C)CC(C)(C)CC(C)(C)C (stereo unspecified)
inactive: Potency [1] | Potency [2] | Potency [3] | Potency [4] | Potency [5] | Potency [6] | Potency [7] | Potency [8] | Potency [9] | Potency [10] | Potency [11] | Potency [12] | Potency [13] | Potency [14] | Potency [15] | Potency [16] | outcome [17] | Potency [18]

CCOc1nc(F)cc2nc(S(=O)(=O)Nc3c(Cl)cccc3C(=O)OC)nn12
inactive: Potency [1] | Potency [2] | Potency [3] | Potency [4] | Potency [5] | Potency [6] | Potency [7] | Potency [8] | Potency [9] | Potency [10] | Potency [19] | Potency [11] | Potency [12] | Potency [13] | Potency [14] | Potency [15]

C=C[Si](C)(C)Cl
inactive: cytotoxicity increase [1] -2.48% [at 6.97 µM] | activity change, negative = cytotoxic [2] -9.49% [at 6.97 µM] | activity change, negative = cytotoxicity [3] -3.65% [at 6.97 µM] | activity change, negative = cytotoxicity [4] -4.42% [at 6.97 µM] | activity change [5] -2.03% [at 6.97 µM, stronger effect = higher value] | activity change, negative = cytotoxicity [6] -16.4% [at 6.97 µM] | cytotoxicity increase [7] -7.78% [at 6.97 µM] | activity change, negative = cytotoxicity [8] -11.6% [at 8.39 µM] | viability change, negative = cytotoxic [9] 0.0065% [at 8.39 µM] | activity change, negative = inhibition [11] 3.64% [at 8.39 µM] | activity change, negative = cytotoxicity [12] -0.871% [at 8.39 µM] | viability change, negative = cytotoxic [13] 9.73% [at 8.39 µM] | viability change, negative = cytotoxic [14] -1.01% [at 8.39 µM] | activity change [15] 1.18% [at 8.39 µM, stronger effect = higher value]

CC/C=C(\C)C=O
inactive: Potency [1] | Potency [2] | Potency [3] | Potency [4] | Potency [5] | Potency [6] | Potency [7] | Potency [8] | Potency [9] | Potency [19] | Potency [11] | Potency [12] | Potency [13] | Potency [14] | Potency [15] | Potency [16]

Nc1cc([N+](=O)[O-])cc(Cl)c1O
inactive: Potency [1] | Potency [2] | Potency [3] | Potency [4] | Potency [5] | Potency [6] | Potency [7] | Potency [8] | Potency [9] | Potency [19] | Potency [11] | Potency [12] | Potency [14] | Potency [15] | outcome [17]

Cn1c(=O)[nH]c2ncn(C)c2c1=O
inactive: Potency [1] | Potency [2] | Potency [3] | Potency [4] | Potency [5] | Potency [6] | Potency [7] | Potency [8] | Potency [9] | Potency [10] | Potency [11] | Potency [12] | Potency [13] | Potency [14] | Potency [15]

CN1CCN(C)CC1
inactive: Potency [1] | Potency [2] | Potency [3] | Potency [4] | Potency [5] | Potency [6] | Potency [7] | Potency [8] | Potency [9] | Potency [10] | Potency [19] | Potency [11] | Potency [12] | Potency [13] | Potency [14] | Potency [15] | outcome [17]
